About 8,800 targets were measured; listed, in parts, are those with a hit and a random draw of the rest. About 0.5% of all pairs of compound and target were hits. Unmarked numbers belong to inactive results.
Experiments:
Assay in all cases: log2 fold change, soluble protein after heating vs DMSO (PISA); higher = thermal stabilisation; K562 lysate, 10 uM; active = over 0.2 and 3.5 SD of the protein, either way, in both replicates (recomputed)
[1] = compound: NCC(=O)Nc1ccc(-n2nc(C(F)(F)F)cc2-c2ccc3c(ccc4ccccc43)c2)cc1
Procedure, shortened: (§1)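 To prepare the extract, K562 pellets were dounce-homogenised in PBS pH 7.4 with 1 mM MgCl2, giving crude material at 1 mg/mL protein. This was treated with 10 μM compound for 30 min, then heated in aliquots for 3 min over 48°C-58°C before pooling and addition of NP-40 to 0.5% at 4°C. Centrifugation at 21,000xg for 90 min left soluble protein in the supernatant, which TMTpro 16plex LC-MS/MS quantified with equalised channel sums. Results are log-two fold changes in thermal stability compared with solvent controls, from duplicates.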

vorinostat = compound: O=C(CCCCCCC(=O)Nc1ccccc1)NO [vorinostat]
Procedure, shortened: as §1

silmitasertib = compound: O=C(O)c1ccc2c(c1)nc(Nc1cccc(Cl)c1)c1ccncc12 [silmitasertib]
Procedure, shortened: as §1

[2] = compound: O=C1NC(=O)C(c2cnc3ccccn23)=C1c1cn2c3c(cc(F)cc13)CN(C(=O)N1CCCCC1)CC2
Procedure, shortened: as §1

entospletinib = compound: c1cn2cc(-c3ccc4cn[nH]c4c3)nc(Nc3ccc(N4CCOCC4)cc3)c2n1 [entospletinib]
Procedure, shortened: as §1

Chain of UniProt P85037 (P85037 whole entry, looked up): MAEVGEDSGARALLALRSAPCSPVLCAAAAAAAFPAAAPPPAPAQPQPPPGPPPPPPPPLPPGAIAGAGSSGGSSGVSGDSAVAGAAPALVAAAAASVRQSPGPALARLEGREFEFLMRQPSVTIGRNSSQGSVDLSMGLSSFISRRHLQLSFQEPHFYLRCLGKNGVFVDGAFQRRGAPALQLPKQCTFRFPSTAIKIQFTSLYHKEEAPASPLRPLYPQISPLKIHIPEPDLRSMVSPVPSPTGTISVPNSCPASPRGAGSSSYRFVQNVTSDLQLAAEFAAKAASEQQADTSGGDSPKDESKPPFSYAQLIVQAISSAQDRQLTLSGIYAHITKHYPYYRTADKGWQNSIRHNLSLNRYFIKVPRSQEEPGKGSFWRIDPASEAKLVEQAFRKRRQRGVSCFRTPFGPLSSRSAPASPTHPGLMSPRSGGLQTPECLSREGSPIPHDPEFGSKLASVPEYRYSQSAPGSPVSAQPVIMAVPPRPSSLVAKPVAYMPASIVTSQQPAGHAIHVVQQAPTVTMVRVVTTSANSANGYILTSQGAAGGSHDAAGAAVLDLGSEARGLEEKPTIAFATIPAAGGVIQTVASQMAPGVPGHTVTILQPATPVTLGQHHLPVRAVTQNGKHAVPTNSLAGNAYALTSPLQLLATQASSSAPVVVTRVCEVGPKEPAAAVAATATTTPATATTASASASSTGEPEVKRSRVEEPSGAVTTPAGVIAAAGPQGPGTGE
Chain of UniProt Q9UI10 (Q9UI10 whole entry, looked up): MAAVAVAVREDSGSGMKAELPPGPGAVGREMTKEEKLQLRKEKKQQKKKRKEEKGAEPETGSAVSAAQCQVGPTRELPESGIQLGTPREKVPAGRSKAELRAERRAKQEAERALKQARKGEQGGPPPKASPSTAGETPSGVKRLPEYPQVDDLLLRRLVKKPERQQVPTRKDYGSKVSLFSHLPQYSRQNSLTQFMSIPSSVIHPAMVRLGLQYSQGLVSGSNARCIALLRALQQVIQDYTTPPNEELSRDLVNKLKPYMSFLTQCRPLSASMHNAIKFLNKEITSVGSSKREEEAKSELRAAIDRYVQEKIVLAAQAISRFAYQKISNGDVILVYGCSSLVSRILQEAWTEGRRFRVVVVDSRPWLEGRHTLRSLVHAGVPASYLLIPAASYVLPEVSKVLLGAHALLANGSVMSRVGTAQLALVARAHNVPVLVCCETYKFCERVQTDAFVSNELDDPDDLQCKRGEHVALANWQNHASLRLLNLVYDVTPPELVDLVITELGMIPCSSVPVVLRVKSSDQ
Chain of UniProt O75477 (O75477 whole entry, looked up): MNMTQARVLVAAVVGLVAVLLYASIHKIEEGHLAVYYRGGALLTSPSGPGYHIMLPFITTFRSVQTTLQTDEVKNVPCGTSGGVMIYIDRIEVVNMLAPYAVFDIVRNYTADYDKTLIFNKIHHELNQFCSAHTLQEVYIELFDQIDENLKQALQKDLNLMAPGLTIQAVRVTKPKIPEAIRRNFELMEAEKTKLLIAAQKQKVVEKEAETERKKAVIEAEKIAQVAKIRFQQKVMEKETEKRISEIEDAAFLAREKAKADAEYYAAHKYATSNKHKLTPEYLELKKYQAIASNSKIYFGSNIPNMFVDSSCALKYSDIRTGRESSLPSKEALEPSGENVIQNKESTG
Chain of UniProt Q9H6S3 (Q9H6S3 whole entry, looked up): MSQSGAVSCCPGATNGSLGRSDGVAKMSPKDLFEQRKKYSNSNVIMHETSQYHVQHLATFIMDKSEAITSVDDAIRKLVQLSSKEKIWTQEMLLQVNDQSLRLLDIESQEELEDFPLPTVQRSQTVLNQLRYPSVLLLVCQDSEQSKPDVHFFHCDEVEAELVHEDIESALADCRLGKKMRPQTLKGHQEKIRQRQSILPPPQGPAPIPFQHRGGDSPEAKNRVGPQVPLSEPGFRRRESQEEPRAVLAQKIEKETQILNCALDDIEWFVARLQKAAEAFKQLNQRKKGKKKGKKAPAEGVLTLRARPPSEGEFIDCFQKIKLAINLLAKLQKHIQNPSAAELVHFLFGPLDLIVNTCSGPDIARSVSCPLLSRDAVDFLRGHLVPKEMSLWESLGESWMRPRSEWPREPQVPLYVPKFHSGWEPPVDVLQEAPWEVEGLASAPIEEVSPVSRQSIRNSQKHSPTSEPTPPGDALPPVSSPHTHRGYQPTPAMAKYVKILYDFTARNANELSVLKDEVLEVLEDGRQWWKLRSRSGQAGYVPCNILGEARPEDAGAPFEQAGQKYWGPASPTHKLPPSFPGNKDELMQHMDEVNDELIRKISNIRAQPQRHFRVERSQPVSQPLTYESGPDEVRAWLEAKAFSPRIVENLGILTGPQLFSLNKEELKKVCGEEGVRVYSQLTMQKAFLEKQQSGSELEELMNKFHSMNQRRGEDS
Chain of UniProt Q08426 (Q08426 whole entry, looked up): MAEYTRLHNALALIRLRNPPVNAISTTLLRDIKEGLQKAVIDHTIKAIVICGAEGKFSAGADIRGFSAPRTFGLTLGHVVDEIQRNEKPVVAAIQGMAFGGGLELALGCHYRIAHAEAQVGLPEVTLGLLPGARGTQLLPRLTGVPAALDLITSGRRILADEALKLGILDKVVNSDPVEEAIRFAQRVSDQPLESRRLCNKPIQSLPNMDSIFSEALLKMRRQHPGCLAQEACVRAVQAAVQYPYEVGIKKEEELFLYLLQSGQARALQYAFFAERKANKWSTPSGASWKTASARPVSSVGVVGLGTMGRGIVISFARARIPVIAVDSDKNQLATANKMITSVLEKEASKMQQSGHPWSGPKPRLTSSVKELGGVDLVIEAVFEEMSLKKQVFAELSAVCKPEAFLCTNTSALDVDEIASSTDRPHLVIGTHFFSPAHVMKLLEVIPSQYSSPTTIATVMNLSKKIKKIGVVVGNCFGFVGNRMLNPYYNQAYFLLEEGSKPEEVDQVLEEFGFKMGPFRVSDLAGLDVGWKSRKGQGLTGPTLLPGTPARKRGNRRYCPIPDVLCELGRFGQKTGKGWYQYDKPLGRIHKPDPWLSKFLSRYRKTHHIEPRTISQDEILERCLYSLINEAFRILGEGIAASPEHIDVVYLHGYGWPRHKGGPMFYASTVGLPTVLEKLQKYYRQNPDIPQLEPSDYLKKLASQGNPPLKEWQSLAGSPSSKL
Chain of UniProt Q9Y6B2 (Q9Y6B2 whole entry, looked up): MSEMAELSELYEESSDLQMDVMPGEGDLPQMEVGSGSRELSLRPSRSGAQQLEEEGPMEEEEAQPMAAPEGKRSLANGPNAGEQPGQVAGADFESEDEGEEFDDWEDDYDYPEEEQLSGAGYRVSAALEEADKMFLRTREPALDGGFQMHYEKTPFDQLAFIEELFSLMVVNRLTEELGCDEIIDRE
Chain of UniProt Q8NFI3 (Q8NFI3 whole entry, looked up): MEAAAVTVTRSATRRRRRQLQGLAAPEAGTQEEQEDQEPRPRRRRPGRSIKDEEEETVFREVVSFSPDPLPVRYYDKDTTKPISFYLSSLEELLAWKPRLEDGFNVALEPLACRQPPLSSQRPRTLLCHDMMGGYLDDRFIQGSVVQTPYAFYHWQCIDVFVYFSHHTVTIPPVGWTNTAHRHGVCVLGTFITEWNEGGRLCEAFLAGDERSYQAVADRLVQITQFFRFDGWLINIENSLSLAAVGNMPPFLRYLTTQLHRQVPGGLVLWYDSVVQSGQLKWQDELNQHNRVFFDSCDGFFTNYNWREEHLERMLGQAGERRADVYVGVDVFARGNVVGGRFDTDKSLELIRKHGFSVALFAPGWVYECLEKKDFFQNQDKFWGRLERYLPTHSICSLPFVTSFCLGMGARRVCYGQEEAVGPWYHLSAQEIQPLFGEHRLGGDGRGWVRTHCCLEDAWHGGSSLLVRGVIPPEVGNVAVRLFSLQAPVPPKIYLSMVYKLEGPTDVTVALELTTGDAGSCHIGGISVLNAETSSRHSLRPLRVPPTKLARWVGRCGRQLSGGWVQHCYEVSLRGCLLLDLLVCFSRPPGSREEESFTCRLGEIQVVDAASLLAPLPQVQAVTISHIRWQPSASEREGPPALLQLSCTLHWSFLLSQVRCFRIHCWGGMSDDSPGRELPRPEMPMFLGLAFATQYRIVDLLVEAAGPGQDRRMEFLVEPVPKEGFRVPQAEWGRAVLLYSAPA
Chain of UniProt Q9H790 (Q9H790 whole entry, looked up): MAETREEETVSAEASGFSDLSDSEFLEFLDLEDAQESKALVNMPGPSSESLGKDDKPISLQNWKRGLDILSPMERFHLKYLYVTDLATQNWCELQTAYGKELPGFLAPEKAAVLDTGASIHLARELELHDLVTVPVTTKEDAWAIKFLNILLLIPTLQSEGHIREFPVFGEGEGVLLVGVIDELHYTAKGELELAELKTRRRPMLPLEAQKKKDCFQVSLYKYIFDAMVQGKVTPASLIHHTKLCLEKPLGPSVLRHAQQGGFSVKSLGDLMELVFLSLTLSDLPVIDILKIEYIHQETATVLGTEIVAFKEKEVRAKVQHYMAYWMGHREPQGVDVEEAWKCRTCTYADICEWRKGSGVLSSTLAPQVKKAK
Chain of UniProt Q86UY5 (Q86UY5 whole entry, looked up): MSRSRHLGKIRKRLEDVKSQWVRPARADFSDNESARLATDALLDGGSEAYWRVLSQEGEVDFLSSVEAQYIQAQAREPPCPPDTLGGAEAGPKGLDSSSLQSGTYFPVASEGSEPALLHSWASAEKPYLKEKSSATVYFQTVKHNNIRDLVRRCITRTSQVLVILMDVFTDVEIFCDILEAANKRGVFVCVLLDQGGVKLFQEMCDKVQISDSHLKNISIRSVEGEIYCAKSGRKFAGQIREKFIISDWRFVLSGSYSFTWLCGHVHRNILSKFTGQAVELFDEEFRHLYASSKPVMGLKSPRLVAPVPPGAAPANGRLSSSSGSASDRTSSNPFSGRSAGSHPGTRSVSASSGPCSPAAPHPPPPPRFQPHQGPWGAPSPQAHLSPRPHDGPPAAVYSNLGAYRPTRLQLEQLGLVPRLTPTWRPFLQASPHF
Chain of UniProt P60981 (P60981 whole entry, looked up): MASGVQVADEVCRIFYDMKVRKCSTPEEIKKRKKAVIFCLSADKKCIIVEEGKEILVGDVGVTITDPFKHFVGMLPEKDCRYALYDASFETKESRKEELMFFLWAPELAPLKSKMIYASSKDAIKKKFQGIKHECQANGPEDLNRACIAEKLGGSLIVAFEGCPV

Row | Target | log2 fold change [1] | log2 fold change (vorinostat) | log2 fold change (silmitasertib) | log2 fold change [2] | log2 fold change (entospletinib)
1 | GBF1 (UniProt Q92538) | -0.019 | -0.304 (active) | 0.023 | 0.043 | 0.008
2 | EXOC3 (UniProt O60645) | 0.018 | -0.221 (active) | 0.03 | 0.002 | -0.026
3 | DST (UniProt Q03001) | 0.262 | -0.035 | -0.02 | 0.01 | -0.03
4 | ERI1 (UniProt Q8IV48) | -0.001 | -0.221 (active) | -0.035 | -0.017 | 0.041
5 | ERLIN2 (UniProt O94905) | -0.012 | 0.032 | 0.019 | -0.005 | 0.016
6 | EEF1AKMT4 (UniProt P0DPD7) | 0.053 | -0.312 (active) | 0.029 | 0.035 | 0.012
7 | FBXO45 (UniProt P0C2W1) | -0.013 | -0.367 (active) | 0.127 | 0.021 | -0.05
8 | DVL2 (UniProt O14641) | -0.056 | 0.33 (active) | 0.049 | 0.078 | -0.015
9 | GATAD2A isoform 3 (UniProt Q86YP4) | 0.023 | -0.213 (active) | -0.028 | 0.019 | -0.001
10 | DSTN (UniProt P60981) | -0.012 | -0.34 (active) | 0.014 | -0.031 | -0.021
11 | GCLM (UniProt P48507) | 0.007 | -0.277 (active) | -0.013 | 0.032 | 0.021
12 | ENGASE (UniProt Q8NFI3) | -0.01 | -0.337 (active) | 0.05 | -0.013 | -0.004
13 | FARSA (UniProt Q9Y285) | -0.025 | 0.381 (active) | 0.007 | -0.006 | 0.003
14 | EEFSEC (UniProt P57772) | -0.022 | -0.325 (active) | 0.052 | -0.012 | -0.009
15 | EIF3I (UniProt Q13347) | 0.022 | -0.316 (active) | 0.061 | -0.005 | 0.005
16 | FAM83D (UniProt Q9H4H8) | 0 | -0.243 (active) | 0.031 | -0.004 | 0.021
17 | EWSR1 isoform 5 (UniProt Q01844) | 0.027 | 0.036 | -0.034 | 0.006 | 0.014
18 | GDPD1 (UniProt Q8N9F7) | -0.137 | 0.056 | 0.033 | 0.177 | -0.092
19 | EEF1AKNMT (UniProt Q8N6R0) | -0.004 | -0.414 (active) | 0.076 | -0.005 | 0.026
20 | FAM83A (UniProt Q86UY5) | -0.049 | -0.417 (active) | -0.034 | -0.052 | -0.002

Row | Target | log2 fold change [1] | log2 fold change (vorinostat) | log2 fold change (silmitasertib) | log2 fold change [2] | log2 fold change (entospletinib)
21 | GCN1 (UniProt Q92616) | 0.01 | -0.374 (active) | 0.114 | 0.033 | -0.011
22 | FADS1, A0A0A0MR51 | 0.054 | 0.093 | -0.003 | -0.046 | -0.028
23 | GDE1 (UniProt Q9NZC3) | – | -0.007 | 0.006 | 0.04 | -0.162
24 | EIF2AK3 (UniProt Q9NZJ5) | – | -0.142 | 0.241 | – | –
25 | GBA2 (UniProt Q9HCG7) | – | -0.089 | -0.004 | -0.091 | -0.102
26 | EID1 (UniProt Q9Y6B2) | – | -0.192 | 0.191 | – | -0.143
27 | EHHADH (UniProt Q08426) | – | 0.706 (active) | -0.035 | -0.048 | -0.013
28 | EMP3 (UniProt P54852) | 0.013 | -0.022 | -0.05 | -0.014 | 0.144
29 | EXO5 (UniProt Q9H790) | – | 0.043 | -0.06 | 0.054 | –
30 | ESRRB isoform 1 (UniProt O95718) | – | – | 0.087 | – | –
31 | DYRK1A isoform 2 (UniProt Q13627) | – | -0.222 | -0.035 | 0.002 | –
32 | FAT1 (UniProt Q14517) | – | -0.229 | 0.077 | -0.196 | -0.034
33 | ERG28 (UniProt Q9UKR5) | – | – | – | – | 0.009
34 | DST isoform 3 (UniProt Q03001) | – | -0.041 | 0.087 | – | -0.004
35 | EPB41 isoform 4 (UniProt P11171) | – | 0.071 | 0.101 | -0.085 | –
36 | GCA (UniProt P28676) | – | 1.36 (active) | -0.104 | – | –
37 | EDC3 (UniProt Q96F86) | 0.02 | -0.277 (active) | 0 | -0.026 | 0.013
38 | FAU (UniProt E9PR30) | 0.006 | 0.212 (active) | 0.047 | -0.006 | 0.016
39 | FLT4 (UniProt P35916) | -0.097 | -0.435 (active) | 0.178 | – | 0.054
40 | EPS8L2 (UniProt Q9H6S3) | – | 0.017 | -0.019 | 0.026 | 0.33 (active)

Row | Target | log2 fold change [1] | log2 fold change (vorinostat) | log2 fold change (silmitasertib) | log2 fold change [2] | log2 fold change (entospletinib)
41 | GFPT1 (UniProt Q06210) | 0.034 | -0.409 (active) | 0.004 | 0.012 | 0.019
42 | EPN2 (UniProt O95208) | -0.005 | 0.156 | 0.02 | -0.001 | 0.012
43 | FOXJ2 (UniProt Q9P0K8) | – | -0.208 | -0.058 | – | 0.033
44 | EWSR1 (UniProt H7BY36) | 0.136 | – | – | -0.047 | 0.016
45 | EXTL2 (UniProt Q9UBQ6) | -0.171 | 0.189 | -0.053 | 0.01 | -0.036
46 | GC isoform 3 (UniProt P02774) | -0.058 | – | – | 0.076 | -0.053
47 | FLAD1 (UniProt Q8NFF5) | -0.012 | -0.397 (active) | 0.102 | -0.005 | 0.037
48 | FOXK1 (UniProt P85037) | 0.022 | -0.414 (active) | -0.026 | -0.048 | 0.038
49 | FNDC3A (UniProt Q9Y2H6) | – | -0.018 | -0.119 | -0.146 | –
50 | EIF2B4 (UniProt Q9UI10) | 0.028 | -0.135 | 0.013 | -0.006 | -0.05
51 | GART (UniProt C9JZG2) | – | – | – | -0.069 | 0.037
52 | EPB41, A0A2R8Y783 | -0.071 | – | – | – | 0.393
53 | FMNL2 isoform 3 (UniProt Q96PY5) | – | -0.587 (active) | -0.027 | 0.045 | –
54 | GIPC3 (UniProt Q8TF64) | – | -0.336 | 0.044 | -0.007 | -0.017
55 | FTSJ1 isoform 2 (UniProt Q9UET6) | -0.109 | – | – | – | 0.047
56 | ESRRA (UniProt P11474) | -0.094 | – | 0.063 | 0.026 | -0.034
57 | ERLIN1 (UniProt O75477) | -0.07 | 0.063 | 0.064 | 0.03 | 0.023
58 | FOXL2 (UniProt P58012) | – | -0.501 | -0.027 | – | -0.352

From the supplement of paper PMC10849652
